Screening data deposited in PubChem by National Center for Advancing Translational Sciences (NCATS).
ELG1 DNA repair – inhibitors of ELG1-dependent DNA repair in HEK293T cells; HEK293T ELG1-luciferase reporter, luminescence, 16 h; DNA damage induced by 5-fluorouridine; Potency, µM (titrated, usually from 46.1 µM), for the others: at the top dose activity change, negative = inhibition, hits mostly inhibitors; hit rate 2.3% among 330,000; AID 504467; note: potency is the fitted concentration of half-maximal effect; nearly all actives have a fitted effect of over 55% in size
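Reporter activity after DNA damage by 5-fluorouridine is monitored. Compound-treated cells incubate 16 hr at 37 °C, then ONE-Glo is added for 30 min before luminescence reading.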
HT1080 IDH1KD tx – toxicity to HT-1080 IDH1 knockdown cells (counter line); HT-1080 IDH1 knockdown viability, ATP luminescence, 48 h; Potency, µM (series often up to 46.1 µM), inactives show at the highest dose activity, negative = toxicity, actives largely listed as cytotoxic; hit rate 2% among 360,000; AID 686971;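 note: potency is the fitted concentration of half-maximal effect; 0% = DMSO wells and -100% = cell-free medium wells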
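Luminescent ATP read-out (CellTiter-Glo, 10 min at room temperature) after 48 h compound exposure at 37 °C gave viability of IDH1-knockdown HT-1080 cells. Activity was normalised to DMSO and cell-free wells, then fitted as concentration-response curves.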
IL1B secr inh – inhibitors of inflammasome signaling (IL-1 beta secretion) | THP-1 LPS/ATP IL-1B secretion, AlphaLISA, 16 h; active compounds read low | activity change, % at 57.5 µM | hit rate 4.7% among 360,000 | AID 743279; in the data active = activity change below about -50%; inconclusive = mostly about -30% to -49%
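Secreted IL-1B measured by AlphaLISA bead assay after 16 h compound exposure of THP-1 cells; compounds (final up to 57.5 uM) added 1 h before LPS (250 ng/mL) and ATP (1.25 mM) stimulation; lower signal means less secretion.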
DT40 TDP1 no CPT – qHTS for Inhibitors of human tyrosyl-DNA phosphodiesterase 1 (TDP1): qHTS in cells in absence of CPT; DT40 Tdp1-/- hTDP1 cells, no CPT, ATP luminescence, 48 h; hit rate 15% among 420,000; Potency, µM (titrated, usually from 46.2 µM), for inactives: top-dose activity change, negative = growth inhibition, actives largely listed as inhibitors; note: potency is the fitted concentration of half-maximal effect; nearly all actives have a fitted effect of over 55% in size
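Readout: luminescence from CellTiter-Glo after 30 min in the dark at RT. Cells: DT40 Tdp1-/- with stable hTDP1, 400/well. Exposure: compounds alone, ≥48 hr, 37 °C.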
HT1080-NT tox – kills 2HG-producing HT-1080-NT fibrosarcoma cells; HT-1080-NT fibrosarcoma viability, CellTiter-Glo ATP luminescence, 48 h; Potency, µM (highest dose often 46.1 µM), for the others: top-dose activity, negative = less viability, actives largely listed as cytotoxic; hit rate 1.6% among 360,000; AID 686970;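 note: NT is the 2HG producing partner of a matched IDH1 knockdown line; potency is the fitted concentration of half-maximal effect; 0% = DMSO-treated cells and -100% = media-only wells without cells; nearly all actives have a fitted effect of over 55% in size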
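A 48-hour cytotoxicity screen used HT-1080-NT cells plated 2 hours before compound delivery. ATP-based CellTiter-Glo luminescence measured viability, normalized to DMSO and no-cell controls.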
TDP1 cell CPT – growth inhibition of DT40 Tdp1-/-;hTDP1 cells with camptothecin (screen for TDP1 inhibitors); AID 686979; hit rate 12% among 420,000; Potency, µM (top dose mostly 46.2 µM), for inactives: at the highest dose activity change, negative = growth inhibition, actives largely listed as inhibitors; chicken DT40 Tdp1-/-;hTDP1 cells + 20 nM CPT, ATP luminescence, 48 h; note: potency is the fitted concentration of half-maximal effect; nearly all actives have a fitted effect of over 55% in size
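Cell growth measured by CellTiter-Glo luminescence after a minimum 48 h, 37 C compound exposure with 20 nM CPT in Tdp1-knockout DT40 cells stably expressing hTDP1, seeded 400/well; qHTS titration format.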
An asterisk follows results filed as active; ! = not active in a repeat. A selection: hits, their analogues and other compounds. The true share with any hit is near 19%. Unless noted, calls come from the whole dose curve; as a rule, active = well fitted curve in the direction sought with a large enough effect; inconclusive = small, poorly fitted or top-dose-only effect, or another doubt; inactive = no such curve, though single readings can be large; an effect the other way counts as inactive or inconclusive. Unless noted, % is set by controls: 0 for no effect and ±100 for the full control effect.

COc1ccc(NC(=O)c2cc(-c3ccc4c(c3)OCO4)on2)cc1OC was read as ELG1 DNA repair 7%, HT1080 IDH1KD tx 7%, IL1B secr inh 6, DT40 TDP1 no CPT 7%, HT1080-NT tox 1% and TDP1 cell CPT -4%.
Screening COc1cccc(CNC(=O)CCNC(=O)N2CCn3c2nc2ccccc23)c1 returned ELG1 DNA repair -13%, HT1080 IDH1KD tx 13%, IL1B secr inh inconclusive, DT40 TDP1 no CPT 16%, HT1080-NT tox 10% and TDP1 cell CPT -13%.
`CCOc1ccc(-c2nnc(-c3ccc(OC)cc3)o2)cc1` gave ELG1 DNA repair inconclusive, HT1080 IDH1KD tx 30%, IL1B secr inh -20, DT40 TDP1 no CPT -21%, HT1080-NT tox inconclusive and TDP1 cell CPT -20%.
For O=S(=O)(c1ccc(F)cc1)N1CN(Cc2ccco2)c2nc3ccccc3nc21 the results were ELG1 DNA repair 0%, HT1080 IDH1KD tx 0%, IL1B secr inh 9, DT40 TDP1 no CPT inconclusive, HT1080-NT tox -11% and TDP1 cell CPT inconclusive.
For CC1CN(C(=O)N2CCC(C(=O)N3CCN(c4ccccc4)CC3)CC2)c2cc(Cl)ccc2O1 (stereo unspecified) the results were DT40 TDP1 no CPT 13µM* and TDP1 cell CPT 13µM*.
Screening CC(C)(S)C(=O)N[C@@H](CS)C(=O)O returned DT40 TDP1 no CPT 3% and TDP1 cell CPT -5%.
`O=C1[C@H](Cc2ccccc2)NCCCC[C@H](c2ccc(Cl)cc2)N1Cc1ccccc1` gave HT1080 IDH1KD tx inconclusive, IL1B secr inh -14, DT40 TDP1 no CPT 16µM*!, HT1080-NT tox inconclusive and TDP1 cell CPT inconclusive.
Screening COc1ccc(-c2csc(C(NC(C)=O)c3cccc(OC)c3)n2)cc1 (stereo unspecified) returned HT1080 IDH1KD tx 13%, IL1B secr inh 22, DT40 TDP1 no CPT inconclusive, HT1080-NT tox 12% and TDP1 cell CPT inconclusive.
Screening CN1C(=O)C2(N=c3ccccc3=N2)c2ccccc21 returned ELG1 DNA repair -2%, HT1080 IDH1KD tx inconclusive, IL1B secr inh 8, DT40 TDP1 no CPT 15µM*, HT1080-NT tox inconclusive and TDP1 cell CPT inconclusive.
Screening CN1CC(=O)N2C(c3cccc([N+](=O)[O-])c3)c3[nH]c4ccccc4c3C[C@H]2C1=O (stereo partly specified) returned ELG1 DNA repair 19%, HT1080 IDH1KD tx -20%, IL1B secr inh -3, DT40 TDP1 no CPT 1.8µM*, HT1080-NT tox -21% and TDP1 cell CPT 1µM*.
For COC(=O)c1ccc2nc(-c3cccc(Br)c3)c(Cc3cccc(F)c3)n2c1 the results were HT1080 IDH1KD tx 16%, IL1B secr inh 36, DT40 TDP1 no CPT inconclusive, HT1080-NT tox 18% and TDP1 cell CPT inconclusive.
For Cc1ccc(CN2COc3c(Cl)cc4c(-c5ccccc5)cc(=O)oc4c3C2)cc1 the results were DT40 TDP1 no CPT -20% and TDP1 cell CPT -22%.
O=C(N/N=C/c1ccccc1O)C1CC(=O)N(c2ccc(F)cc2)C1 (stereo unspecified) was read as ELG1 DNA repair inconclusive, HT1080 IDH1KD tx inconclusive, IL1B secr inh 89, DT40 TDP1 no CPT 5.8µM*, HT1080-NT tox inconclusive and TDP1 cell CPT 3.3µM*.
CNCCOc1ccccc1-c1ccccc1 was read as ELG1 DNA repair -17%, HT1080 IDH1KD tx 0%, IL1B secr inh -21, DT40 TDP1 no CPT inconclusive, HT1080-NT tox -1% and TDP1 cell CPT -28%.
Screening CCOCCCN(C(=O)c1snc(C(N)=O)c1N)C(C(=O)NCCC(C)C)c1ccc(Cl)cc1 (stereo unspecified) returned ELG1 DNA repair -24%, HT1080 IDH1KD tx 1%, IL1B secr inh -13, DT40 TDP1 no CPT inconclusive, HT1080-NT tox -15% and TDP1 cell CPT -24%.
For CCC(=O)N/C(N)=N/c1nc(C)c2cc(C)c(C)cc2n1 the results were ELG1 DNA repair 23%, HT1080 IDH1KD tx 2%, DT40 TDP1 no CPT inconclusive, HT1080-NT tox 7% and TDP1 cell CPT -21%.
For COc1cc(NC(=O)c2ccc3oc(=O)c(S(=O)(=O)c4ccccc4)cc3c2)cc(OC)c1 the results were DT40 TDP1 no CPT -7% and TDP1 cell CPT -9%.
CN(C)S(=O)(=O)c1ccc(C(=O)Nc2nnc(-c3ccco3)o2)cc1 was read as ELG1 DNA repair inconclusive, HT1080 IDH1KD tx -20%, IL1B secr inh -1, DT40 TDP1 no CPT inconclusive, HT1080-NT tox -19% and TDP1 cell CPT 21µM*.
Screening CCC(=O)OCCNc1cc(Sc2nc3ccccc3[nH]2)c2nonc2c1[N+](=O)[O-] returned ELG1 DNA repair -11%, HT1080 IDH1KD tx inconclusive, IL1B secr inh -101*, DT40 TDP1 no CPT 2.9µM*, HT1080-NT tox inconclusive and TDP1 cell CPT 2.3µM*.
For Cc1ccc(S(=O)(=O)c2cccc(S(=O)(=O)N3CCCC3)c2)cc1S(=O)(=O)N1CCCC1 the results were ELG1 DNA repair inconclusive, HT1080 IDH1KD tx -27%, IL1B secr inh -14, DT40 TDP1 no CPT 18µM*, HT1080-NT tox inconclusive and TDP1 cell CPT 21µM*.
Screening Cc1ccc(NS(=O)(=O)c2ccc(NC(=O)c3ccccc3C(=O)O)cc2)c(C)c1 returned HT1080 IDH1KD tx 1%, IL1B secr inh -67*, DT40 TDP1 no CPT -1%, HT1080-NT tox inconclusive and TDP1 cell CPT -1%.
`Clc1ccc(-c2cc3ccccc3[nH]2)cc1` gave ELG1 DNA repair inconclusive, HT1080 IDH1KD tx 14%, IL1B secr inh -5, DT40 TDP1 no CPT 4%, HT1080-NT tox 11% and TDP1 cell CPT 7%.
For COC(=O)CC(=O)CSc1nc2cc(C(=O)NC(C)C)ccc2c(=O)n1CCc1ccccc1 the results were DT40 TDP1 no CPT 23µM* and TDP1 cell CPT inconclusive.
CCCCCCCCCCCCCC(=O)NO was read as HT1080 IDH1KD tx inconclusive, IL1B secr inh 0, DT40 TDP1 no CPT inconclusive, HT1080-NT tox inconclusive and TDP1 cell CPT inconclusive.
O=C(COc1ccccc1)NCC(c1ccco1)N1CCN(c2ccc(F)cc2)CC1 (stereo unspecified) was read as ELG1 DNA repair inconclusive, HT1080 IDH1KD tx -2%, IL1B secr inh -54*, DT40 TDP1 no CPT inconclusive, HT1080-NT tox -18% and TDP1 cell CPT inconclusive.
For COc1ccc(N2CCN(CCC(=O)c3ccc4ccccc4c3)CC2)cc1 the results were ELG1 DNA repair 0%, HT1080 IDH1KD tx inconclusive, IL1B secr inh inconclusive, DT40 TDP1 no CPT 15µM*, HT1080-NT tox inconclusive and TDP1 cell CPT 18µM*.
